15 compounds from PubChem BioAssay (EPA / NIEHS) can be followed below.

The target of test [1] is human Vitamin D Receptor (VDR), VDR (gene 7421) (UniProt P11473). The test is described as follows: ATG_VDR_TRANS: Attagene TRANS-FACTORIAL HepG2 Assay for human Vitamin D Receptor (VDR) (AID 2283022; active means hit-call score of the fitted dose curve at least 0.9, where 1 is the maximum). Put shortly: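 Multiplexed TRANS reporter in HepG2; 24 h treatment; reporter mRNA by RT-PCR plus capillary electrophoresis; upregulation scored relative to DMSO.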
Test [2] in a line: BSK_3C_SRB: Viability Assessment in the BioMAP Diversity Plus: 3C Assay (AID 2283023).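 Further: cells read 24 h after compound dosing; fitted both ways against DMSO so a hit may be signal rise or drop.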 To be noted: primary human endothelial cells (HUVEC). The method in brief: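 Overt cytotoxicity is gauged in parallel confluent HUVEC cultures by SRB total-protein staining at the time of biomarker measurement, 24 h after dosing. Gain or loss of signal is fitted versus DMSO.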
Read-out in test [3]: Matrix Metallopeptidase 1 (MMP1), MMP1 (gene 4312)
Put plainly: BSK_BE3C_MMP1: BioMAP Diversity Plus: BE3C Assay for Matrix Metallopeptidase 1 (MMP1) Biomarker Activity (AID 2283024). To be noted: primary human bronchial epithelial cells; actives raise or lower the signal. Put shortly:
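Primary human bronchial epithelial cells were dosed with test chemicals, and MMP1 levels were measured by ELISA 24 h later. Data were fitted bidirectionally against DMSO as the negative control and activity baseline.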

Test [4] in a line: BSK_3C_Vis: BioMAP Diversity Plus: 3C Assay for Morphology Visualization (AID 2283025).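 Further: fitted both ways so gain or loss versus DMSO counts.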 As to conditions: primary human endothelial cells (HUVEC). Put shortly: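 Human umbilical vein endothelial cells in the 3C system were imaged by light microscopy 24 h after chemical dosing to record cell morphology. Activity was fitted bidirectionally against DMSO as negative control and baseline; the endpoint serves as a background control.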

Read-out in test [5]: Pselectin, SELP (gene 6403)
The test is described as follows: BSK_4H_Pselectin: BioMAP Diversity Plus: 4H Assay for Pselectin Biomarker Activity (AID 2283026). As to conditions: primary human endothelial cells (HUVEC); actives raise or lower the signal. Put shortly:
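Primary human umbilical vein endothelial cells were exposed to test chemical for 24 h, then cell-surface P-selectin was quantified by ELISA. Activity was fitted bidirectionally against DMSO as negative control and baseline.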

Test [6] can be described thus: BSK_4H_SRB: Viability Assessment in the BioMAP Diversity Plus: 4H Assay (AID 2283027).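 Further: cells exposed to compound for 24 h before staining.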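 On AC50: curves fitted both ways versus DMSO so AC50 may be loss or gain.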 As to conditions: primary human endothelial cells (HUVEC). The method in brief: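 Human umbilical vein endothelial cells were dosed with chemical and, after 24 h, fixed with 10% TCA, stained with 0.1% sulforhodamine B, and read at 560 nm to give total protein as a cytotoxicity measure. Bidirectional fitting relative to DMSO control.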

Test [7] in a line: BSK_BE3C_SRB: Viability Assessment in the BioMAP Diversity Plus: BE3C Assay (AID 2283028).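 On AC50: fitted both ways so AC50 may mark signal gain or loss versus DMSO.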 As to conditions: primary human bronchial epithelial cells. The method in brief:
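SRB total-protein staining (0.1%, after TCA fixation) of chemically dosed human bronchial epithelial primary cells at 24 h; DMSO serves as the negative control for bidirectional curve fitting.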

Read-out in test [8]: Thrombomodulin, THBD (gene 7056)
Put plainly: BSK_3C_Thrombomodulin: BioMAP Diversity Plus: 3C Assay for Thrombomodulin Biomarker Activity (AID 2283029). As to conditions: primary human endothelial cells (HUVEC); actives raise or lower the signal. The method in brief: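 Primary human umbilical vein endothelial cells (3C system) were exposed to chemical for 24 h, then thrombomodulin levels were measured by ELISA. Activity was fitted bidirectionally against the DMSO negative control as baseline.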

Read-out in test [9]: Urokinase-type plasminogen activator receptor (uPAR), PLAUR (gene 5329)
The test is described as follows: BSK_4H_uPAR: BioMAP Diversity Plus: 4H Assay for Urokinase-type plasminogen activator receptor (uPAR) Biomarker Activity (AID 2283030). To be noted: primary human endothelial cells (HUVEC); actives raise or lower the signal. Put shortly: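 Endpoint derived via bidirectional curve fitting against DMSO baseline; readout was ELISA detection of uPAR on umbilical vein endothelial cells at 24 h post-treatment, with SRB-stained parallel cultures assessing cytotoxicity.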

Read-out in test [10]: Vascular endothelial growth factor receptor 2 (Homo sapiens) (UniProt P35968)
Put plainly: BSK_4H_VEGFRII: BioMAP Diversity Plus: 4H Assay for Vascular endothelial growth factor receptor 2 (VEGFR2) Biomarker Activity (AID 2283031).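 On AC50: cell-surface VEGFR2 protein level quantified by ELISA.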 To be noted: primary human endothelial cells (HUVEC); actives raise or lower the signal. Put shortly:
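In this multiplexed HUVEC system, biomarker ELISA was performed after 24 h chemical exposure. Parallel SRB staining (TCA fixation, 560 nm) tracked cytotoxicity; DMSO served as baseline.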

Each structure is given as a SMILES string. Several values for one entry are separate records, joined by “and”; a condition that tells them apart may be missing. Identical values can stand only once. Records with an inconclusive call do not appear. The source holds several records for some structures; these can differ, active in one and inactive in another. Activity calls are given as the source filed them. How the source made its calls, unless noted: active means hit-call score of the fitted dose curve at least 0.9, where 1 is the maximum; inactive means score below 0.9.

One may read the AC50 as the midpoint of the concentration-response curve, whichever way the signal moves.

Chain of human Vitamin D Receptor (VDR), VDR (gene 7421) (P11473 whole entry, looked up): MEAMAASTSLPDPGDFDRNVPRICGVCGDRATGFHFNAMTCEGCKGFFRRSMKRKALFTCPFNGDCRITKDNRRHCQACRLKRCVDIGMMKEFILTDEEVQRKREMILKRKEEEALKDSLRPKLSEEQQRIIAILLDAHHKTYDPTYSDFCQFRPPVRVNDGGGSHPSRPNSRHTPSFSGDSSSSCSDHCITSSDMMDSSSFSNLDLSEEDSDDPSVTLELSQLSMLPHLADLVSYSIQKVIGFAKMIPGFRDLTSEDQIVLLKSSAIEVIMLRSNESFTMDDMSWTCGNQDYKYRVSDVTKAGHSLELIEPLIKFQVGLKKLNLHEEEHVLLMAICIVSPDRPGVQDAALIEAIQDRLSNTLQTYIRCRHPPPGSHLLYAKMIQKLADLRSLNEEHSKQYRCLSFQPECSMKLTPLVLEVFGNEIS

With `ClC1=C(Cl)[C@]2(Cl)[C@@H]3[C@H]4C[C@H]([C@@H]5O[C@H]45)[C@@H]3[C@@]1(Cl)C2(Cl)Cl`, the compound was called inactive in [1], in test [4], in [5], in test [7], in [8] and in test [9]. Further, in test [10], the result was inactive. In addition, the AC50 in [2] is 9.88 µM (active); in test [3], 7.22 µM (active); in test [6] it was 3.97 µM (active).
`CC(c1ccc(O)cc1)(c1ccc(O)cc1)c1ccc(O)cc1`: the AC50 was 17.7 µM (active) in test [1]; 28 µM (active) in test [2]; 39 µM (active) in test [4]; 31.9 µM (active) in [5]; 20 µM (active) in test [6]; 30.8 µM (active) in test [9]. Besides, the result in [3], in test [7], in test [8] and in [10] was inactive.
On to `CCNc1nc(NC(C)C)nc(SC)n1`, for which the compound was classed as inactive in test [1], in [2], in [3], in test [4], in test [5] and in test [6]. In addition, the result in test [7], in test [8], in test [9] and in [10] was inactive.
Turning to `Oc1c(Cl)c(Cl)c(Cl)c(Cl)c1Cl`, the AC50 in [1] was 9.71 µM (active); in test [2], 15.4 µM (active) and 13 µM (active); in [3], 26.1 µM (active); in test [4] it was 14.1 µM (active); in test [5] it was 8.49 µM (active) and 9.69 µM (active); in test [6], 10.2 µM (active) and 9.07 µM (active). Moreover, the AC50 in test [7] is 4.33 µM (active) and 28.2 µM (active); in test [8] it was 20 µM (active); in test [9] it was 5.58 µM (active) and 9.79 µM (active); in test [10], 11.6 µM (active). For the same compound, the call in [1], in test [3], in test [4], in test [8] and in test [10] was inactive.
For the compound `CN(C)CCO`, the call in test [1], in test [2], in test [3], in test [4], in test [5] and in test [6] was inactive. For the same compound, the outcome in test [7], in test [8], in test [9] and in test [10] was inactive.
Turning to `Oc1ccc(C(c2ccc(O)cc2)(C(F)(F)F)C(F)(F)F)cc1`, the call in test [1] and in test [10] was inactive. In addition, the half-maximal activity concentration (AC50) in test [2] is 16.2 µM (active); in test [3] it was 34 µM (active); in test [4], 18.7 µM (active); in test [5] it was 15.7 µM (active); in test [6], 28 µM (active); in test [7], 37.2 µM (active). The AC50 is 21.3 µM (active) in test [8] and 32.5 µM (active) in test [9].
Consider `O=C(N[C@H]1CN2CCC1CC2)c1cc2ccoc2cn1`, for which the outcome in test [1], in test [2], in [3], in test [4], in [5] and in test [6] was inactive. Moreover, the outcome in test [7], in test [8], in test [9] and in test [10] was inactive.
On to `CCOP(=S)(OCC)SCSC(C)(C)C`, for which the compound was called inactive in test [1], in test [2], in test [3], in test [4], in test [5] and in test [6]. The outcome in test [7], in [8], in [9] and in [10] was inactive.
With `Clc1ccc(Cl)cc1`, the compound was classed as inactive in [1], in test [2], in test [3], in test [4], in test [5] and in test [6]. Besides, the result in [7], in test [8], in test [9] and in [10] was inactive.
In the case of `O=S(=O)(O)C(F)(F)C(F)(F)C(F)(F)C(F)(F)F`, the call in test [1], in test [2], in test [3], in test [4], in test [5] and in test [6] was inactive. The outcome in test [7], in [8], in test [9] and in [10] was inactive.
Consider `ClC1=C(Cl)[C@]2(Cl)[C@@H]3[C@@H](Cl)[C@H]4O[C@H]4[C@@H]3C1(Cl)C2(Cl)Cl`, for which the compound was classed as inactive in test [1], in [3], in test [4], in [5], in test [6] and in test [7]. The result in test [8], in test [9] and in [10] was inactive. In addition, the AC50 in test [2] was 11.9 µM (active).
For the compound `CC#Cc1cc(C)nc(Nc2ccccc2)n1`, the compound was classed as inactive in test [1], in test [2], in test [3], in test [4], in test [5] and in test [6]. Besides, the result in test [7], in test [8], in [9] and in test [10] was inactive.
`ClC1=C(Cl)[C@]2(Cl)[C@@H]3[C@@H]4C[C@@H]([C@H]5O[C@@H]45)[C@@H]3[C@@]1(Cl)C2(Cl)Cl`: the compound was called inactive in test [1], in [3], in test [5], in test [6], in test [7] and in test [8]. For the same compound, the outcome in [9] and in [10] was inactive. For the same compound, the results for the half-maximal activity concentration (AC50) in test [2] and in test [4] were 12.5 µM (active) and 13.7 µM (active), respectively.
Take `O=C(O)C(F)(F)C(F)(F)C(F)(F)C(F)(F)C(F)(F)C(F)(F)C(F)(F)C(F)(F)F`: the outcome in test [1], in [2], in test [3], in test [4], in test [5] and in [6] was inactive. Besides, the outcome in [8], in [9] and in test [10] was inactive. Besides, the concentration at half-maximal activity (AC50) was 54.3 µM (active) and 51.6 µM (active) in [2]; 52.4 µM (active) and 50.9 µM (active) in test [3]; 44 µM (active) and 46.1 µM (active) in test [6]; 34.8 µM (active) and 49.8 µM (active) in test [7].
On to `ClC(Cl)=C(c1ccc(Cl)cc1)c1ccc(Cl)cc1`, for which the compound was called inactive in [1], in test [7] and in [8]. The AC50 is 29.2 µM (active) in test [2]; 25.2 µM (active) in [3]; 37.3 µM (active) in test [4]; 31.3 µM (active) in [5]; 30.6 µM (active) in [6]; 32.8 µM (active) in [9]. Further, the AC50 in [10] is 34.9 µM (active).
